Measurements from publication PMC6753376.

What follows are substances tested against CCT7 (UniProt Q99832) (assay: cross-linking mass spectrometry). Conditions: lysate.
CCT7, sequence (Q99832 whole entry): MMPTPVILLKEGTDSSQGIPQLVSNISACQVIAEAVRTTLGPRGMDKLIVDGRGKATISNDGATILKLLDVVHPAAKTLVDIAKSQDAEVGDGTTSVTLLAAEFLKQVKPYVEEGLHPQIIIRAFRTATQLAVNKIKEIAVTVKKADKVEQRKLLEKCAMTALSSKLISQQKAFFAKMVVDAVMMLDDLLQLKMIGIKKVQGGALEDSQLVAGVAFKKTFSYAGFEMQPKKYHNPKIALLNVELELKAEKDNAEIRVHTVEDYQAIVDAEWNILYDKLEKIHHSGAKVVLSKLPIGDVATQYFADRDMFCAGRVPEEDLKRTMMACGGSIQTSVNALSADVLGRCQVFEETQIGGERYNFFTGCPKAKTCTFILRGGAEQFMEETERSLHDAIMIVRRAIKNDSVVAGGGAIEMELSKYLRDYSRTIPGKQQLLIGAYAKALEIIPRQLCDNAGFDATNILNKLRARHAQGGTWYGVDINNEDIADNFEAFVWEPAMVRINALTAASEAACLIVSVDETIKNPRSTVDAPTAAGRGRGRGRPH

USO1, O60763, sequence (O60763 whole entry): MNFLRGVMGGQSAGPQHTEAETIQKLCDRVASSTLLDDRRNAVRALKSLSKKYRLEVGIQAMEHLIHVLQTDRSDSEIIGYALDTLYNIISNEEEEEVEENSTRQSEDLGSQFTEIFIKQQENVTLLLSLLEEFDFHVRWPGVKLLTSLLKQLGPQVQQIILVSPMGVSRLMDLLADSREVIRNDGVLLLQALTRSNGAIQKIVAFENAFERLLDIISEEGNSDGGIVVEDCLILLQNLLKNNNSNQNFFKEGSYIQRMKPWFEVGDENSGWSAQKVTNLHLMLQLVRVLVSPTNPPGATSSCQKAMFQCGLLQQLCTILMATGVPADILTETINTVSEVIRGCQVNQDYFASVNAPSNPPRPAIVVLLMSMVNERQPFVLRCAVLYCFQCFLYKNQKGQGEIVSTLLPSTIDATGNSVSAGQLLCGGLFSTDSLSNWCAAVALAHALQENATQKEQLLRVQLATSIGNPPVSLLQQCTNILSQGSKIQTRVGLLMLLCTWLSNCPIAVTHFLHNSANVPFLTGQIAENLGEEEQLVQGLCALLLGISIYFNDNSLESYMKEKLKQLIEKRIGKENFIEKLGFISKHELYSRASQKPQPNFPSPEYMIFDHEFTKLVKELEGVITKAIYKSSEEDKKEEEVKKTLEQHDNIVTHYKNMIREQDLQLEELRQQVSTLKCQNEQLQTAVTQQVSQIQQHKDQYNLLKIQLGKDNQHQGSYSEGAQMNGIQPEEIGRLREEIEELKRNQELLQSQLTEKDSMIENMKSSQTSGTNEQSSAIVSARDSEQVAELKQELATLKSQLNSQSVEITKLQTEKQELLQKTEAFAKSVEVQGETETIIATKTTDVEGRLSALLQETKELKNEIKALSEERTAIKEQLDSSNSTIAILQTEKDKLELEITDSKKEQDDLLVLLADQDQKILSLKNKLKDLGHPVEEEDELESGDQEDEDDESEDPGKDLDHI
CCT8, P50990, sequence (P50990 whole entry): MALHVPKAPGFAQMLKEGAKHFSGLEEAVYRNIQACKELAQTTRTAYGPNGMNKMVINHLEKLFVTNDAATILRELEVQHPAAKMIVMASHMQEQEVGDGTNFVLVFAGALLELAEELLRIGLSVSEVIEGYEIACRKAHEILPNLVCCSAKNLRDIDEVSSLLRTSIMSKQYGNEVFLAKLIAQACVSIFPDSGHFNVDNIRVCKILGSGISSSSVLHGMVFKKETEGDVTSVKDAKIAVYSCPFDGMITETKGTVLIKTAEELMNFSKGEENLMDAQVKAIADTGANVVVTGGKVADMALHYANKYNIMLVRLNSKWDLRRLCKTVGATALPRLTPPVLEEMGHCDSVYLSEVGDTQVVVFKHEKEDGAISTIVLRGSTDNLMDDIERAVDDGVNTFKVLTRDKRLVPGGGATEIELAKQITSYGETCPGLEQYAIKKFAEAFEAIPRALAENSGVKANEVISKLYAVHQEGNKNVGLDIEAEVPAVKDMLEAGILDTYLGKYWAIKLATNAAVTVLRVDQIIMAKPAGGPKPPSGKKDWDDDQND
CCT5, P48643, sequence (P48643 whole entry): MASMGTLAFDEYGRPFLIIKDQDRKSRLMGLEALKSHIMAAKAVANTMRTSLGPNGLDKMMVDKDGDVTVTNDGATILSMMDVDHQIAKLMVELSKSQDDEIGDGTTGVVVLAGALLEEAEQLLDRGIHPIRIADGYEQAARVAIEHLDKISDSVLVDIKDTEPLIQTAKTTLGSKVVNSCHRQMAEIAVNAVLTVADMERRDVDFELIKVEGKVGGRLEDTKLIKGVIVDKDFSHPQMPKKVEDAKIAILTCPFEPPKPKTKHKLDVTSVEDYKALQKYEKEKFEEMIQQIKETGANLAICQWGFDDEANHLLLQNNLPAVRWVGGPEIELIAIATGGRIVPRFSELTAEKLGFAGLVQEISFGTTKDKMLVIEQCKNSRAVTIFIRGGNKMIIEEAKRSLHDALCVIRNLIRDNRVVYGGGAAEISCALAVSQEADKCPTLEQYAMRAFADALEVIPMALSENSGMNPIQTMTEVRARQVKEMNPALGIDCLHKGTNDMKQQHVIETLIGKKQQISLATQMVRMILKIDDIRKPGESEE

Row | Substance | cross-linked residues
1 | USO1, O60763 | S164 - S329
2 | CCT5, P48643 | K89 - K55
3 | CCT8, P50990 | K270 - K236
